# Compounds without any hit were thinned out: in the full panel of roughly 83,000, 20% have a hit.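 Testing used 96-well plates and a 48-hour single-concentration exposure. Example: -40 means 40% of the starting cells died.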 Unmarked numbers belong to inactive results. The source made the active and inactive calls. The calls were made as follows: active = growth percent below 10; inactive = the rest.
# What was measured:
# Experiment in all cases: NCI-60 one-dose screen, 48 h (100 = growth as untreated, 0 = no growth, -100 = all killed)
# Conditions in all cases: 10 µM unless noted
# [1] = tested on: NCI-H23 lung
# [2] = tested on: NCI-H226 lung
# [3] = tested on: NCI-H322M lung
# [4] = tested on: HOP-62 NSCLC
# [5] = tested on: NCI-H460 lung
# [6] = tested on: HOP-92 NSCLC
# [7] = tested on: NCI-H522 lung
# [8] = tested on: A549/ATCC NSCLC
# [9] = tested on: 786-0 renal
# [10] = tested on: COLO 205 colon
Compound,growth [1],growth [2] [%],growth [3],growth [4] [%],growth [5],growth [6],growth [7],growth [8],growth [9],growth [10]
CCCCCCNC(=O)Oc1ccc(/C(=C(\C)c2ccccc2)c2ccc(OCCN3CCCCC3)cc2)cc1,68.7%,93.8,80.5%,75.4,41%,64.1%,71.8%,64.4%,16.3%,5.73% (active)
C/C=C(\C)C(=O)NC1=CC[C@@]2(C)C(=CCC3C2CC[C@@]2(C)C3CC[C@@H]2C(C)N(C)C)C1=O (stereo not given in full),39.2%,89.6,36.9%,46.4,17.4%,40.6%,77.9%,60.8%,44.2%,-8.4% (active)
COc1ccc(C(=O)/C=C/c2cc3ccccc3n3nnnc23)cc1,103%,105,103%,103,112%,109%,94%,105%,91.4%,122%
Cn1c2ccccc2c2c3c(c4c5ccccc5n(C)c4c21)C(=O)OC3,97.6%,80.9,87.6%,90.8,97.6%,95.6%,88.8%,104%,102%,107%
COc1ccc(/C=C2\COc3ccc(-c4ccccc4)cc3C2=O)c(OC)c1,77.9%,86.6,90.2%,120,83.4%,109%,39.7%,90.9%,83.2%,124%
O=[N+]([O-])CC(c1ccccc1)c1c[nH]c2ccccc12 (stereo not given),68.5%,63.6,97.6%,56,52.6%,75.7%,5.68% (active),42.4%,70%,54.1%
CC1(C)CC(O)CCCCCCOc2c(CN)cccc2NC(=O)c2nc(cnc2N)-c2ccc(cc2)S1(=O)=O (stereo not given),28%,48.6,44.4%,44.7,-30.2% (active),115%,12.6%,27.9%,-15.4% (active),22.9%
Cc1ccc(CNc2c3ccccc3nc3cc(NC(=O)CCN4CCCC4)ccc23)cc1,-48.1% (active),35,1.8% (active),19.9,-64.7% (active),-0.443% (active),-41.2% (active),-36.9% (active),22.3%,-40.3% (active)
O=C1Nc2ccc(F)cc2/C1=C\c1c(-c2ccccc2)nc2ccccn12,53.4%,91.5,76.3%,72.5,81.5%,72.7%,21.3%,71.7%,75.4%,91.9%
Fc1ccc(-c2cn3c(nc4ccccc43)c(-c3ccccc3)n2)cc1,88.5%,97.5,109%,107,98.2%,68.7%,64.7%,91.4%,83%,116%
CCc1c(Cl)nc(N)nc1Nc1ccc(C)c(C)c1,96.9%,83.5,110%,92.7,80.7%,112%,81.9%,99.3%,101%,106%
COc1cc(/C=N/O)nc(-c2ccccn2)c1,19.9%,11.7,23.9%,23.9,5.13% (active),54.4%,7.77% (active),14.8%,17.5%,10.7%
O=C(Nc1ccc(F)cc1)Nc1ccc(NC(=O)c2cc(Cl)nc3ccccc23)cc1,69.2%,52.8,59.6%,22.4,18.5%,23.5%,61.7%,79.8%,98.4%,53.5%

# — PubChem BioAssay (NCI)
